The results in this text go back to PubChem BioAssay AID651958 (The Scripps Research Institute Molecular Screening Center, 2012).

About 2,000 (0.54%) of roughly 370,000 compounds were called active. The sample as a whole holds a higher share of actives than the screen did. A number with no mark means an inactive call. No stated cut-off is given here; in the data, active means inhibition above about 30%; inactive means the rest.

The inhibition is the relative decrease from the control value, in per cent.

For the experiment, the system named is Crimean-Congo hemorrhagic fever virus L polyprotein viral ovarian tumor (vOTU) protease domain. Put plainly: CCHFV vOTU protease inhibitors, primary screen, biochemical, Pep-AMC substrate, fluorescence (AID 651958). Further: 0% = vehicle wells with enzyme and 100% = no enzyme wells. To be noted: at 11.5 µM, active compounds read high.
For the molecule `Cc1ccc2[nH]c(=O)c(CC=C(Cl)Cl)c(C)c2c1`, the inhibition was 3.16%.
As for `CCCC(=O)NC(=S)Nc1ccc(CN2CCOCC2)cc1`, the inhibition is 9.86%.
Regarding `Cc1ccc(C(C(=O)NC2CCCC2)N(Cc2ccco2)C(=O)CCC(=O)Nc2ccccn2)cc1` (stereo not drawn), the inhibition was 3.43%.
For `Cc1ccc(S(=O)(=O)/N=S(\C)C(C)C)cc1` (stereo not drawn), the inhibition is -11.6%.
For `CCc1nc2ccc(C(=O)Nc3ccc(OC)c(OC)c3)cn2c1N(C)C(=O)c1cccc(OC)c1`, the inhibition is 7.94%.
Consider `COC(=O)[C@@]12C[C@@H](CC(=O)NCc3cccc(C(F)(F)F)c3)C(=O)N(Cc3ccco3)C1=CCC(C)(C)C2`, for which the inhibition was 34.5% (active).
For the molecule `Nc1ccc(N=Nc2ccccc2Cl)c(N)n1`, the inhibition is 30% (active).
As to `Cc1noc(/C=C/c2ccco2)c1S(=O)(=O)N1CCC(C(=O)Nc2ccc(Cl)cn2)CC1`, the inhibition was 2.84%.
For the molecule `COc1ccc(NC(=O)NN2CCN(C)CC2)c(OC)c1`, the inhibition is 4.34%.
Turning to `O=[N+]([O-])c1cc(S(=O)(=O)Nc2cccc(Cl)c2)ccc1N=Nc1c(O)[nH]c2ccccc12`, the inhibition was -13%.
With `Cc1ccc(NS(=O)(=O)c2ccc3c(c2)n(C)c(=O)c(=O)n3C)c(C)c1`, the inhibition was 9.52%.
Regarding `COC(=O)CN1C(=O)C2(C(C(=O)OC)=C(N)Oc3ccccc32)C2=C1CC(C)(C)CC2=O` (stereo not drawn), the inhibition is -11.2%.
Consider `COc1ccc(C(=O)OCCN(C)C2CN(Cc3cn(Cc4cccc(C)c4)nn3)S(=O)(=O)C2)cc1OC` (stereo not drawn), for which the inhibition is -1.74%.
As to `CCOc1ccc(-c2cn(S(=O)(=O)c3cccc4nsnc34)nc2N)cc1`, the inhibition is 7.56%.
Take `O=C(OC(C(=O)NC1CCCC1)c1ccc(F)cc1)c1ccno1` (stereo not drawn): the inhibition is -21.1%.
Turning to `Cc1ccc(-c2ccc(/C=C(\C#N)C(N)=S)o2)c([N+](=O)[O-])c1`, the inhibition was 16.7%.
Turning to `Oc1ccc(CNc2ccccc2O)cc1`, the inhibition is 37% (active).
`CCCCCCCCNS(=O)(=O)/C=C/c1cc(C)ccc1CNC(=O)OC(C)(C)C`: the inhibition was 29.5%.
With `CCOC(=O)N/N=C1\CC(C)S(=O)(=O)c2ccc(Cl)cc21` (stereo not drawn) the figure was -1.67%; with `CC1=C(C(=O)N2CCOCC2)CC(CC(=O)NCC2CCCCC2)C(=O)N1Cc1ccc(F)cc1` (stereo not drawn), 14%; with `CCOC(=O)c1c(C)[nH]c2c1-c1ccccc1C(=O)C2=O`, 108% (active).
As for `CCCCCCCCN1C(=O)[C@@H](CC(=O)NCc2ccc(C)o2)C[C@@]2(C(=O)OC)C1=C[C@H](C(C)(C)C)O[C@@H]2C`, the inhibition was 17.8%.
Regarding `CCn1c(C)nc2cc(C(=O)NNS(=O)(=O)c3ccc(C)cc3C)ccc21`, the inhibition was -9.65%.
With `NC(=O)COc1ccc(C23CC4CC(CC(C4)C2)C3)cc1` the figure was -6.98%; with `COc1ccc(C2=Nc3cc(C)ccc3OC2)cc1`, 14.7%; with `COc1cc(CN(C)Cc2nc3cc(C(F)(F)F)ccc3c(=O)[nH]2)ccc1OC(F)F`, 14.7%.
In the case of `O=C(c1ccc(F)cc1)N1CCC(C(=O)N2CCN(S(=O)(=O)c3ccccc3Br)CC2)CC1`, the inhibition is -5.29%.
For `CC1=C2C(=O)C3C(CC=C4CC(OC5OC(O)C(O)C(O)C5CO)CCC43C)C2CCC12OC1CC(C)CNC1C2C` (stereo not drawn), the inhibition was -3.46%.
Turning to `CCN(CC)C(=O)C1=C(C)N(Cc2ccc(F)cc2)C(=O)C(CC(=O)NCc2cccc3ccccc23)C1` (stereo not drawn), the inhibition is 1.88%.
Consider `CC(=O)N1Cc2cc(C(=O)NCc3cccc(F)c3)nc(-c3cccc(C4=CCCCC4)c3)c2[C@H]1CCO`, for which the inhibition was 9.9%.
Take `Cc1ncc([N+](=O)[O-])n1CCOC(=O)c1ccc(Br)cc1`: the inhibition is -0.48%.
With `CC1=NN(c2ccc(Cl)c(C(=O)O)c2)C(=O)/C1=C/c1ccc(-c2ccccc2[N+](=O)[O-])o1` the figure was 32.7% (active); with `COc1ccccc1NC1=NC(c2ccc(Cl)cc2)N=C(N)N1` (stereo not drawn), 2.38%.
`Cc1cc(N2CCNC[C@@H]2C)ccc1N1CC[C@H](O)C1`: the inhibition was -1.97%.
On to `CCOc1ccc(NC(=O)CCCCCN2C(=O)[C@@H]3Cc4ccccc4CN3C2=O)cc1`, for which the inhibition is 13.7%.
With `COc1ccccc1CNC(=O)COC(=O)c1cccs1` the figure was 0.12%; with `CN(CC(=O)Nc1ccccc1F)CC(=O)Nc1ccccc1Br`, -17.7%; with `COCc1[nH][nH]c(=O)c1C=Nc1ccc(F)cc1F`, 4.69%.
As to `Cc1ccc(O)c(NC(=O)c2cc(-c3ccco3)on2)c1`, the inhibition was -0.2%.
With `CCn1c(O)c(N=NC2=NC(=O)CS2)c2cc(C)ccc21`, the inhibition was 10.8%.
Turning to `CC(C)c1ccc(OCC(=O)N2CCCN(C)CC2)cc1`, the inhibition was 7.24%.
As for `Oc1ccc(N=Cc2c(O)ccc3ccccc23)cc1`, the inhibition is 63.1% (active).
With `O=C1C(Cl)=C(Oc2ccccc2)C(=O)c2ccccc21`, the inhibition was 6.2%.
Consider `Cc1noc(C)c1S(=O)(=O)Nc1ccc(C(=O)O)cc1`, for which the inhibition is 7.91%.
In the case of `CC(C)N1CCC(NC(=O)Nc2ccccc2)CC1`, the inhibition was -6.34%.
For the molecule `Cc1ccn2c(c1)nc(=O)c1cc(S(=O)(=O)N3CCC(C)CC3)ccc12`, the inhibition is -11.7%.
With `CC(Oc1cccc(Cl)c1)C(=O)Nc1ccc(S(=O)(=O)Nc2ncccn2)cc1` (stereo not drawn) the figure was -1.27%; with `CC1(C)CC(=O)C(N=Nc2c(F)cccc2F)=C(O)C1`, 10.4%; with `CCCc1ccc(C(O)c2ncc(-c3cccc(OC)c3)[nH]2)cc1` (stereo not drawn), 23.9%.
Consider `CC(C)C[C@H](NC(=O)C1CCC(CNC(=O)[C@@H]2CCCN2C(=O)OC(C)(C)C)CC1)C(=O)O` (stereo partly drawn), for which the inhibition is -6.89%.
For the molecule `Cc1cc(C(=O)COc2ccccc2[N+](=O)[O-])c(C)n1-c1cccc(S(=O)(=O)N2CCOCC2)c1`, the inhibition was 15.2%.
Take `CCCc1ccc(C(=O)COC(=O)CN2C(=O)NC3(CCCCC3C)C2=O)cc1` (stereo not drawn): the inhibition was 16.5%.
With `COc1cc2c(cc1OC)C(Cc1cc(OC)c(OC)cc1[N+](=O)[O-])=NCC2` the figure was 40% (active); with `CCCCn1ccnc1C(=O)c1cccc(S(=O)(=O)N2c3ccccc3CC2C)c1` (stereo not drawn), 26.1%; with `COc1ccccc1N=Nc1c(O)[nH]c(=S)[nH]c1=O`, 38.1% (active).
With `COc1cc(C(=O)OCC(=O)NC23CC4CC(CC(C4)C2)C3)cc(OC)c1OC` the figure was 12.9%; with `CCC1=NN(C(=O)Cc2ccc([N+](=O)[O-])cc2)C(O)(c2ccc(Br)cc2)C1` (stereo not drawn), -9.95%.
For `Cc1cccc(C)c1NC(=O)CNC(=O)c1c(C)nn(-c2ccccc2)c1C`, the inhibition was 33% (active).
With `COc1ccccc1CCNS(=O)(=O)c1cc2c3c(c1)C(C)C(=O)N3CCC2` (stereo not drawn) the figure was 14%; with `C=CCn1c(N)cc(=O)nc1SCC(=O)Nc1cccc2ccccc12`, -1.46%.
Turning to `COc1cc(Cl)c(C)cc1NC(=O)[C@@H]1CCCN1C(=O)c1cccs1`, the inhibition is -1.68%.
Consider `O=C1NC(c2ccc(-c3ccccc3[N+](=O)[O-])o2)C(C(=O)c2ccc(Cl)cc2)C(O)(C(F)(F)F)N1` (stereo not drawn), for which the inhibition is 38.5% (active).
As to `Cc1cccc(CN2CCC(n3nccc3NC(=O)c3ccccc3C)CC2)n1`, the inhibition is -2.72%.
With `CC(C)CC1(C)NC(=O)N(CC(=O)Nc2ccc3c(c2)OCCO3)C1=O` (stereo not drawn) the figure was -6.35%.
Consider `CC(NC(=O)CN1CCN(Cc2ccc(Cl)cc2)C1=O)c1ccc2c(c1)OCCO2` (stereo not drawn), for which the inhibition is 11.5%.
Turning to `Cc1cc(NS(=O)(=O)c2ccccc2)no1`, the inhibition was -7.1%.
With `CC(Sc1nncn1C)C(=O)Nc1ccccc1-c1ccccc1` (stereo not drawn) the figure was 3.71%; with `N[C@@H](Cc1ccccc1)C(=O)N1CCOCC1`, -2.24%.
In the case of `COc1ccc(C(=O)OCC(=O)c2ccc(C)c(S(=O)(=O)N3CCOCC3)c2)cc1OC`, the inhibition was -12.5%.
Turning to `CC1(c2cccc(Br)c2)NC(=O)N(CC(=O)NCCC2=CCCCC2)C1=O` (stereo not drawn), the inhibition was 6.44%.
In the case of `CCN(CC)P(=O)(Oc1cccc(C)c1)N(CC)CC`, the inhibition is 32.4% (active).
`COC(=O)[C@]12C[C@H](CC(=O)NCc3ccc(C)o3)C(=O)N(CCC3=CCCCC3)C1=C[C@H](C(C)(C)C)O[C@@H]2C`: the inhibition was 29.6% (active).
`Oc1c(Cl)cc(Cl)c(Cl)c1Cc1c(O)c(Cl)cc(Cl)c1Cl`: the inhibition was 39% (active).
`COc1ccc(-c2cn(-c3ccc(C)cc3)c(=O)n2CC(=O)Nc2ccc(OC)c(OC)c2)cc1`: the inhibition is 15.2%.
`COC(=O)[C@]1(Cc2ccccc2)N[C@H](CN(C)S(=O)(=O)c2ccc(OC(F)(F)F)cc2)[C@@H]2C(=O)N(Cc3ccccc3)C(=O)[C@@H]21`: the inhibition is 3.43%.
With `COc1ccc(C(=O)OCC(=O)c2ccc(Cl)s2)c(OC)c1OC` the figure was 7.84%; with `O=C1Nc2ccc([N+](=O)[O-])cc2C1=Nc1cccc(CO)c1`, 58.7% (active).
For `O=C(Nc1cc(S(=O)(=O)Nc2ccc(Cl)cc2)ccc1O)c1ccc(F)cc1F`, the inhibition was 1.4%.
As for `Cc1ccc(Sc2cc(N3CCOCC3)nc(-c3ccccc3)n2)cc1`, the inhibition was 13.3%.
With `COP(=O)(Sc1ccccc1)C(Cc1ccccc1)NC(=O)OCc1ccccc1` (stereo not drawn) the figure was 3.36%; with `Cc1ccccc1-n1c(SCC(=O)Nc2cccc3ccccc23)nc(O)cc1=O`, 32.7% (active).
`CCOC(=O)N1CCN(Cc2nc3cc(NC(=O)CC)ccc3n2CC)CC1`: the inhibition is 10.5%.
Regarding `Cc1ccc(-n2c(SCC(=O)Nc3cccc4ccccc34)nnc2-c2ccco2)cc1`, the inhibition is 7.16%.
Regarding `CSCCC(NC(=O)COc1ccccc1)C(=O)N(C)CC(=O)Nc1ccc(C)cc1` (stereo not drawn), the inhibition is 9.4%.
With `Cc1nnc(NC(=O)Nc2ccc(Cl)c(Cl)c2)s1`, the inhibition is 43.4% (active).
As for `CCCCCC(=O)N1C[C@H](O)[C@@H](n2cc(COC(=O)c3ccccc3)nn2)C[C@@H]1c1ccc(C)cc1`, the inhibition was 30.5% (active).
With `COc1ccc(CCN2C(=O)N(c3ccc(OC)cc3)C(=O)C2CC(=O)Nc2ccc(OC)cc2)cc1` (stereo not drawn) the figure was 4.43%.
Turning to `O=C(COC(=O)c1ccc([N+](=O)[O-])o1)NC12CC3CC(CC(C3)C1)C2`, the inhibition is 13.9%.
